Holding throughout (assay type): functional
In assay [1] the target is Solute carrier family 2, facilitated glucose transporter member 1 (Homo sapiens) (UniProt P11166). Briefly: ST_JUDE_LEISH: Cytotoxicity at 2uM final concentration against transgenic Leishmania Mexicana promastigotes LmGLUT1 that are glucose transport deficient and complemented with the human glucose transporter GLUT1. Activity is measured by DNA content using SYBR green in vitro.

Assay [2] addresses Hexose transporter 1 (Plasmodium falciparum) (UniProt O97467). Briefly: ST_JUDE_LEISH: Cytotoxicity at 2uM final concentration against transgenic Leishmania Mexicana promastigotes LmPfHT that are glucose transport deficient and complemented with the Plasmodium falciparum hexose transporter. Activity is measured by DNA content using SYBR green in vitro.
The target of assay [3] is Glucose transporter (Leishmania mexicana) (UniProt O61059). Briefly: ST_JUDE_LEISH: Cytotoxicity at 2uM final concentration against transgenic Leishmania Mexicana promastigotes LmGT2 that are glucose transport deficient and complemented with the L. Mexicana glucose transporter 2. Activity is measured by DNA content using SYBR green in vitro.

What is called inhibition is the change of the read-out against control, counted positive when it falls.

Chain of Solute carrier family 2, facilitated glucose transporter member 1 (Homo sapiens) (P11166 whole entry): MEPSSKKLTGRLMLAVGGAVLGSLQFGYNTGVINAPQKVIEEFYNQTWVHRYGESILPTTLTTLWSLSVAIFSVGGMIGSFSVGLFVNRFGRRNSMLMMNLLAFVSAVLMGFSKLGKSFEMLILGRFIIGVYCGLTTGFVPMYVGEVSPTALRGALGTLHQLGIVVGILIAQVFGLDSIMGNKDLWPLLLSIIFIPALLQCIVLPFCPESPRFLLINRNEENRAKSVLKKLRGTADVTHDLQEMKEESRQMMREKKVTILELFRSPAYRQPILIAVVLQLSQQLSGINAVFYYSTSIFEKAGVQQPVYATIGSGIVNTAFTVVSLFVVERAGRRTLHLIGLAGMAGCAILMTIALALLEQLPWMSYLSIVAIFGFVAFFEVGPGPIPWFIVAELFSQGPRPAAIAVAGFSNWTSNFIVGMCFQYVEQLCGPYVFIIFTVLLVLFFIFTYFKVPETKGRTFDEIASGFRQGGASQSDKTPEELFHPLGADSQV

For `N=C(N)NN=CC(=O)Nc1ccc(Cl)c(C(F)(F)F)c1`, the inhibition in assay [1] stood at 8.87%; in assay [2], 7.04%; in assay [3], 9.08%.

For the compound `CNCCNCc1cccc(-c2ccc(-c3nc4cc(C(F)(F)F)ccc4[nH]3)cc2)c1`, the inhibition in assay [1] turned out to be 0.41%; in assay [2], 2.51%; in assay [3], 2.03%.

For `O=C(Nc1cccc(CN2CCCN(Cc3ccc4c(c3)OCO4)CC2)c1)c1ccc2ccccc2c1`, the inhibition was 1.49% in assay [1], 1.31% in assay [2] and -7.63% in assay [3].

Take `COc1ccc(-n2nc(C(=O)NCc3ccccc3OC)c3ccccc3c2=O)cc1`: the results for the inhibition in assay [1], in assay [2] and in assay [3] were 8.08%, 6.04% and 2.98%, respectively.

For `Fc1ccc(-c2csc3ncnc(Cl)c23)cc1`, the inhibition was -0.36% in assay [1], -0.72% in assay [2] and -2.14% in assay [3].

For the compound `O=C(Nc1ccc(N2CCN(C(=O)/C=C/c3ccccc3)CC2)c(Cl)c1)c1ccc([N+](=O)[O-])o1`, the inhibition was 58.5% in assay [1], 68% in assay [2] and 13.7% in assay [3].

On to `Oc1ccc(CCNc2nc(NCc3cccc(-c4cc(C(F)(F)F)ccc4Cl)c3)nc(N3CCNCC3)n2)cc1`, for which the results for the inhibition in assay [1], in assay [2] and in assay [3] were 2.86%, 1.88% and 2.82%, respectively.

Turning to `Fc1ccc2[nH]c(-c3cccc(-c4ccc(CNCCc5ccncc5)cc4)c3)nc2c1`, the inhibition in assay [1] stood at 13.9%; in assay [2], 12.6%; in assay [3] it was 11.4%.

`O=C(/C=C/c1ccc(Cl)c(Cl)c1)NC1CCN(CCNC(=O)c2cccc(Cl)c2)CC1`: the inhibition is 4.41% in assay [1], 3.11% in assay [2] and 2.53% in assay [3].

Take `COc1cc2c(Nc3ccc(NC(=O)c4ccccc4)cc3)ncnc2cc1OCCCN1CCOCC1`: the inhibition worked out at 3.25% in assay [1], 3.13% in assay [2] and 4.08% in assay [3].

For the compound `Cc1ccc(NC(=O)NC2CCN(c3ccnc4ccccc34)C2)cc1` (stereo not given), the figures for the inhibition in assay [1], in assay [2] and in assay [3] were 5.83%, 5.57% and 7.34%, respectively.

Take `OC1(c2ccc(Br)cc2)CCN(C2CCN(Cc3ccccc3)CC2)CC1`: the results for the inhibition in assay [1], in assay [2] and in assay [3] were 5.8%, 6.01% and 3.71%, respectively.

For `Cc1cccc(C)c1OC(=O)C(C)C(O)C1(Sc2ccccc2)CCN(C)CC1` (stereo not given), the values for the inhibition in assay [1], in assay [2] and in assay [3] were 5.2%, 3.78% and 3.85%, respectively.

Consider `O=C(NCCCCN1CCC(c2c[nH]c3ccccc23)CC1)c1sc(-c2ccc(C(F)(F)F)cc2)nc1CO`, for which the inhibition stood at 7.38% in assay [1], 8.88% in assay [2] and 5.81% in assay [3].

Regarding `O=S(=O)(c1ccccc1OC(F)(F)F)C1CC2CCC(C1)N2S(=O)(=O)c1cccc(C(F)(F)F)c1` (stereo not given), the inhibition was 0.7% in assay [1], -0.63% in assay [2] and 0.73% in assay [3].

Regarding `CCCc1cc(Cc2cnc(N)nc2N)cc2c1OC(C)C2C` (stereo not given), the inhibition was found to be 8.26% in assay [1], 8.61% in assay [2] and 5.24% in assay [3].

As to `CCCNCc1ccc(-c2ccc(CN(CCOC)C(=O)c3nn(-c4ccccc4)nc3C)cc2)nc1`, the inhibition stood at 4.16% in assay [1], 1.87% in assay [2] and 1% in assay [3].

With `COc1cccc(NC(=O)COc2ccc(C(=O)Nc3nc4ccccc4[nH]3)cc2)c1`, the inhibition is 2.45% in assay [1], 2.07% in assay [2] and -1.7% in assay [3].

In the case of `COc1ccc(CC(=O)NC2CCN(c3ccnc4cc(Cl)ccc34)C2)cc1` (stereo not given), the inhibition in assay [1] is -0.54%; in assay [2] it was -0.22%; in assay [3], -0.25%.

Regarding `CCn1ccc2c(N3CCCCS3(=O)=O)cc(C(=O)N[C@@H](Cc3ccccc3)[C@H](O)CNC(C)(C)c3cccc(C(F)(F)F)c3)cc21`, the inhibition in assay [1] was 0.44%; in assay [2], -1.1%; in assay [3] it was -1.56%.

As to `O=C(Nc1ccc(Cl)cc1)Nc1cccc(-c2cccc(-c3nc4cc(F)ccc4[nH]3)c2)c1`, the results for the inhibition in assay [1], in assay [2] and in assay [3] were 7%, 6.99% and 6.45%, respectively.

Regarding `O=C(/C=C/c1ccccc1O)N1CCC(CCN2CCC(c3c[nH]c4ccccc34)CC2)CC1`, the figures for the inhibition in assay [1], in assay [2] and in assay [3] were -5.26%, -3.35% and -2.57%, respectively.

For the compound `COc1ccc(Cl)cc1N1CCN(CCCNC(=O)c2ccc(-c3nc4cc(Cl)c(C)cc4[nH]3)c(F)c2)CC1`, the inhibition in assay [1] was determined as 1.96%; in assay [2], 0.19%; in assay [3], 0.07%.

On to `N#Cc1cc(C(=O)Nc2ccccc2)c(N)nc1SCC(=O)NC(c1ccccc1)c1cccs1` (stereo not given), for which the inhibition in assay [1] is 4.19%; in assay [2] it was 1.36%; in assay [3], 4.48%.

Regarding `CN1CCN(c2cccc(-c3nnc(-c4ccc(OCC(=O)NCc5ccc(C(F)(F)F)cc5)c([N+](=O)[O-])c4)o3)c2)CC1`, the results for the inhibition in assay [1], in assay [2] and in assay [3] were 3.75%, 3.68% and -0.17%, respectively.

With `CC(C)(C)c1ccc(CN2CCCCC(NC(=O)c3cc(-c4ccccc4F)cs3)C2)cc1` (stereo not given), the results for the inhibition in assay [1], in assay [2] and in assay [3] were -1.83%, -0.56% and 0%, respectively.

With `CC(=O)N1c2ccccc2C(C)=CC1(C)C`, the inhibition in assay [1] is -0.17%; in assay [2], -0.45%; in assay [3], -1.02%.

Regarding `CC(Oc1ccc(Cl)cc1)C(=O)Nc1cc(C(F)(F)F)ccc1N1CCOCC1` (stereo not given), the inhibition in assay [1] is 8.02%; in assay [2], 10.4%; in assay [3] it was 6.86%.

With `C=CCOC(=O)N1CCC(CNCc2ccc(-c3cccc(-c4nc5cc(F)ccc5[nH]4)c3)cc2)C1` (stereo not given), the values for the inhibition in assay [1], in assay [2] and in assay [3] were 1.77%, 2.36% and 3.88%, respectively.

Take `O=C(Nc1ccc(C(F)(F)F)cc1)c1cccc(S(=O)(=O)NCC2CCCN(CC3CCCCC3)C2)c1` (stereo not given): the figures for the inhibition in assay [1], in assay [2] and in assay [3] were 5.71%, 2.62% and 0.02%, respectively.

As for `CC(C)CCNCC(O)Cn1c2ccc(Cl)cc2c2cc(Cl)ccc21` (stereo not given), the inhibition in assay [1] is 0.18%; in assay [2] it was 0.29%; in assay [3] it was 0.33%.

As to `CCCCCCc1c(C)nc2cc(OC)ccc2c1O`, the inhibition worked out at 3.2% in assay [1], 5.49% in assay [2] and 2.87% in assay [3].

`COc1ccc2nccc([C@@H](O)CN3CCC(CO)(NCc4cc5ccccc5o4)CC3)c2c1`: the results for the inhibition in assay [1], in assay [2] and in assay [3] were 7.99%, 13.3% and 1.76%, respectively.

On to `COc1ccc(Cl)c(CC2c3cc(O)c(Cl)cc3CCN2C)c1` (stereo not given), for which the inhibition in assay [1] was -0.53%; in assay [2] it was -0.87%; in assay [3], -1.58%.

As to `Cc1cc(Nc2ccc(C)c(Cl)c2)n2nc(C(F)(F)F)nc2n1`, the inhibition in assay [1] worked out at 6.65%; in assay [2], 2.47%; in assay [3], 1.18%.
